The supplement of paper PMC13392028
In all, about 4,100 sequences were measured (“RBNS R-value (6-mer enrichment in protein-bound RNA vs input library)”: median about 0.99, highest 2% from about 1.4 on). The full list was thinned out, with the highest values kept by preference.

System: PfIESI-1 RRM domain (Plasmodium falciparum ortholog aa 875-1232, GST fusion)
Assay: RBNS R-value (6-mer enrichment in protein-bound RNA vs input library) (ratio); higher = stronger binding preference; the methods of the paper give 50 / 100 / 500 nM protein instead
Method: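 RNA Bind-n-Seq: recombinant GST-tagged IESI-1 RRM domain was incubated at room temperature with a random 40-nt in vitro transcribed RNA library at 250, 500 or 1000 nM protein. Bound RNA was pulled down on glutathione beads and sequenced. R-value is the enrichment of each 6-mer in the bound RNA relative to the input library. Each 6-mer sits inside the random 40-mer context, not as an isolated oligo. Values are replicate 1 only.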

Row | Sequence | RBNS R-value (protein concentration: 250 nM) | RBNS R-value (protein concentration: 500 nM) | RBNS R-value (protein concentration: 1000 nM)
1 | AUGAGC | 1.14 | 1.16 | 1.1
2 | AAUGAG | 1.02 | 1.1 | 1.07
3 | GUUCCU | 1.02 | 0.962 | 1.01
4 | GUGCGC | 0.961 | 0.907 | 0.975
5 | CUUGAC | 1.28 | 1.19 | 1.22
6 | CUCGUG | 0.979 | 0.913 | 0.998
7 | GUUGAG | 0.972 | 0.963 | 1
8 | GGCCCG | 1.26 | 1.11 | 1.23
9 | GACGAG | 1.12 | 1.13 | 1.11
10 | CAUUAG | 0.827 | 0.851 | 0.841
11 | GAUGCA | 1.39 | 1.42 | 1.29
12 | GAUUAA | 1.24 | 1.42 | 1.2
13 | UUUUGA | 1.53 | 1.59 | 1.37
14 | CAUUAC | 0.794 | 0.766 | 0.761
15 | AGUGAC | 1.02 | 1.05 | 1.03
16 | UGAUGG | 2.48 | 2.56 | 1.9
17 | UGCAAG | 0.989 | 1.01 | 1.03
18 | AGAUUC | 1.19 | 1.22 | 1.17
19 | AAAAAC | 1.13 | 1.3 | 1.2
20 | UCGGGG | 1.04 | 0.984 | 1.05
21 | UAACGC | 0.896 | 0.876 | 0.884
22 | AGGCGG | 1.02 | 0.987 | 1.05
23 | UAUUAC | 0.773 | 0.754 | 0.724
24 | GCUUGA | 1.36 | 1.4 | 1.28

Row | Sequence | RBNS R-value (protein concentration: 250 nM) | RBNS R-value (protein concentration: 500 nM) | RBNS R-value (protein concentration: 1000 nM)
25 | GCAUGA | 1.41 | 1.43 | 1.27
26 | ACGCCU | 1.07 | 0.995 | 1.03
27 | UAUGAU | 1.95 | 2.17 | 1.61
28 | UUUGAC | 1.17 | 1.15 | 1.12
29 | GGCACC | 1.38 | 1.2 | 1.29
30 | UAAAAA | 0.951 | 1.17 | 1.05
31 | GAUGCU | 1.34 | 1.37 | 1.24
32 | UUCGCC | 1.06 | 0.992 | 1.03
33 | GGCUGG | 1.06 | 1 | 1.08
34 | ACUUGC | 1.02 | 0.979 | 1.01
35 | CUCUCU | 0.881 | 0.796 | 0.867
36 | CAUGUU | 0.853 | 0.856 | 0.878
37 | UACCGA | 1.01 | 0.978 | 0.96
38 | UGGGUC | 0.985 | 0.933 | 1.01
39 | AGUCAA | 0.859 | 0.93 | 0.933
40 | CGAUAA | 0.968 | 1.04 | 0.996
41 | CAUGGC | 1.03 | 0.999 | 1.03
42 | AGAUGC | 1.18 | 1.17 | 1.14
43 | UCUGAG | 1.12 | 1.1 | 1.14
44 | CCAUCU | 0.967 | 0.915 | 0.956
45 | AGAGAA | 1.34 | 1.48 | 1.37
46 | CGCCCG | 1.43 | 1.22 | 1.33
47 | GAUUCG | 1.43 | 1.44 | 1.31
48 | CACCCA | 1.42 | 1.26 | 1.31

Row | Sequence | RBNS R-value (protein concentration: 250 nM) | RBNS R-value (protein concentration: 500 nM) | RBNS R-value (protein concentration: 1000 nM)
49 | GGUGAG | 1.02 | 1.02 | 1.02
50 | GCGAUU | 1.23 | 1.24 | 1.15
51 | AUACUA | 0.816 | 0.825 | 0.779
52 | CUGCGG | 1.03 | 0.975 | 1.05
53 | AAUGUA | 0.778 | 0.871 | 0.819
54 | CUUGAU | 2.01 | 2.15 | 1.74
55 | CUCGAG | 1.38 | 1.28 | 1.27
56 | GAAAAU | 1.12 | 1.29 | 1.19
57 | CCCAGG | 1.27 | 1.21 | 1.27
58 | CCACGA | 1.17 | 1.13 | 1.15
59 | GCCAAA | 1.06 | 1.08 | 1.1
60 | CACCCG | 1.67 | 1.33 | 1.41
61 | UGAUAC | 1.59 | 1.68 | 1.47
62 | AGAUAA | 0.975 | 1.11 | 1.02
63 | AAUGGG | 1.03 | 1.06 | 1.03
64 | GCCCGA | 1.52 | 1.34 | 1.36
65 | UCUUGA | 1.3 | 1.32 | 1.25
66 | CCCUCG | 1.05 | 0.973 | 1.06
67 | CAGAAU | 1.12 | 1.18 | 1.15
68 | AGCUGU | 0.94 | 0.939 | 0.951
69 | CCGCCA | 1.08 | 0.99 | 1.06
70 | GGAUAG | 1.02 | 0.975 | 0.995
71 | GCACGA | 1.08 | 1.09 | 1.1
72 | GACACG | 1.13 | 1.1 | 1.12

Row | Sequence | RBNS R-value (protein concentration: 250 nM) | RBNS R-value (protein concentration: 500 nM) | RBNS R-value (protein concentration: 1000 nM)
73 | UCGGGU | 0.945 | 0.901 | 1.01
74 | GUCUUA | 0.784 | 0.786 | 0.826
75 | GCUGAU | 1.77 | 1.76 | 1.47
76 | GCGAAU | 1.01 | 1.07 | 1.04
77 | UCGAUA | 0.937 | 0.932 | 0.928
78 | CCCUCU | 0.993 | 0.894 | 0.949
79 | AUGAAU | 1.08 | 1.18 | 1.04
80 | GUUGAC | 1.01 | 0.99 | 1.02
81 | UAAAAC | 0.916 | 1.05 | 0.979
82 | GCGAUC | 0.968 | 0.948 | 1.02
83 | AGAAUA | 1.03 | 1.18 | 1.1
84 | GAUUCU | 1.53 | 1.6 | 1.33
85 | GAAUGU | 0.918 | 1.01 | 0.982
86 | GCAUGC | 1.01 | 0.974 | 1
87 | GCCUGG | 1.12 | 1.05 | 1.15
88 | UUCUCC | 0.999 | 0.954 | 0.96
89 | CGAUGA | 1.66 | 1.7 | 1.44
90 | AGAUGG | 1.12 | 1.14 | 1.14
91 | GCGCGA | 1.1 | 1.12 | 1.11
92 | CACCUA | 1.09 | 1.01 | 1.01
93 | GAUUUG | 1.88 | 1.94 | 1.51
94 | AUUGAC | 1.12 | 1.14 | 1.08
95 | CUAGAG | 1.1 | 1.1 | 1.09
96 | CUCCUU | 0.894 | 0.809 | 0.869

Row | Sequence | RBNS R-value (protein concentration: 250 nM) | RBNS R-value (protein concentration: 500 nM) | RBNS R-value (protein concentration: 1000 nM)
97 | CGAUCA | 0.917 | 0.906 | 0.977
98 | AUUCGU | 0.903 | 0.913 | 0.916
99 | UUAUUA | 0.766 | 0.749 | 0.734
100 | UGUGAC | 0.993 | 0.99 | 0.972
101 | CUUUAU | 0.759 | 0.733 | 0.732
102 | AAAGGG | 1.07 | 1.12 | 1.12
103 | CCUCUA | 0.848 | 0.783 | 0.823
104 | GAUAGU | 1.01 | 1.06 | 1
105 | UAUGCA | 0.846 | 0.862 | 0.85
106 | GCAUCC | 1.14 | 1.06 | 1.11
107 | GACCCA | 1.15 | 1.12 | 1.14
108 | UUUUUG | 1.18 | 1.26 | 1.16
109 | AGAGAC | 1.18 | 1.21 | 1.17
110 | CUAUCU | 0.826 | 0.759 | 0.772
111 | AAAUAG | 0.904 | 1.06 | 0.986
112 | GGAUGC | 1.04 | 0.968 | 1.07
113 | ACCCGU | 1.24 | 1.12 | 1.19
114 | AGUAGA | 1.01 | 1.08 | 1.05
115 | CAUGCC | 1.04 | 0.974 | 1.05
116 | UACCGG | 0.983 | 0.914 | 0.955
117 | AGUGAU | 1.55 | 1.73 | 1.44
118 | CUCCAC | 1.02 | 0.964 | 0.993
119 | UGUGAU | 1.55 | 1.73 | 1.39
120 | GCCUGC | 1.12 | 1 | 1.06

Row | Sequence | RBNS R-value (protein concentration: 250 nM) | RBNS R-value (protein concentration: 500 nM) | RBNS R-value (protein concentration: 1000 nM)
121 | GGCAUU | 1.01 | 0.953 | 0.972
122 | ACCCGC | 1.29 | 1.17 | 1.23
123 | UUAUCG | 0.802 | 0.76 | 0.799
124 | AGAGUC | 1.01 | 1.03 | 1.05
125 | GAUUAG | 1.3 | 1.4 | 1.25
126 | CGUUCA | 0.9 | 0.886 | 0.924
127 | GGCUAG | 1.05 | 1.01 | 1.03
128 | CCAAAU | 0.978 | 1.04 | 0.995
129 | UCGACU | 0.956 | 0.919 | 0.936
130 | ACUAGG | 0.943 | 0.956 | 0.957
131 | UACCCA | 1.07 | 1.01 | 1.01
132 | UAUUCA | 0.803 | 0.794 | 0.796
133 | CAGGCA | 1.07 | 1.06 | 1.07
134 | ACAUGA | 1.25 | 1.37 | 1.2
135 | ACACCU | 1.23 | 1.16 | 1.12
136 | GAUUUA | 1.33 | 1.46 | 1.22
137 | GAGAAU | 1.43 | 1.5 | 1.37
138 | AUGCGU | 0.924 | 0.929 | 0.959
139 | CCCCGA | 1.37 | 1.23 | 1.31
140 | GACCUC | 1.02 | 0.989 | 1.03
141 | CAUUUC | 0.964 | 0.947 | 0.999
142 | UUAUGC | 0.832 | 0.799 | 0.831
